{
  "source": "PubChem BioAssay AID720531",
  "about": "(The Scripps Research Institute Molecular Screening Center, 2013)",
  "note": "Screen size: about 1,000 compounds; about 270 (27%) were called active. A selection follows. A number with no mark means an inactive call. No stated cut-off is given here; in the data, active means inhibition above about 14%; inactive means the rest.",
  "data": [
    {"molecular_target": "Methyl-CpG-binding domain protein 2 (Homo sapiens) (UniProt Q9UBB5)", "sequence (Q9UBB5 whole entry, looked up, the tested form may be a part)": "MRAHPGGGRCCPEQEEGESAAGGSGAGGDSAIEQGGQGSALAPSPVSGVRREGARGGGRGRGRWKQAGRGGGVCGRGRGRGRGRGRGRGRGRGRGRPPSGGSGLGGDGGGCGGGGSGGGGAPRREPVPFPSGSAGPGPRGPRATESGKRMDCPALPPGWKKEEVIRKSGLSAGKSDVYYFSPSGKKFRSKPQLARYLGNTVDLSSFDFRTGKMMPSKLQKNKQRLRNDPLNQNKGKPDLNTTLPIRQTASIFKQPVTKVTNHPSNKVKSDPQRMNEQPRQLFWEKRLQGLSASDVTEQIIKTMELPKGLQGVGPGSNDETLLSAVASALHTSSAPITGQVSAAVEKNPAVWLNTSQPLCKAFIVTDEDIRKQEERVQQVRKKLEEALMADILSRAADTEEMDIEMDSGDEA", "assay": "MBD2-DBD methyl-oligonucleotide interaction blockers – biochemical, TR-FRET, DNA-binding domain, human, confirmation (AID 720531)", "details": "TR-FRET MBD2-DBD binding to methylated oligonucleotide; at 4.4 µM; hits give high values", "values": [
      {"smiles": "CCN(CC)CCOc1ccc2c(c1)C(=NNC(=O)c1ccccn1)c1cc(OCCN(CC)CC)ccc1-2", "inhibition": "112% (active)"},
      {"smiles": "CCOC(=O)c1sc(NC(=O)CCN2CCOCC2)c(C(=O)OCC)c1C", "inhibition": "1.01%"},
      {"smiles": "COC(=O)c1ccc2nc(C3CCCCC3)c(Cc3cccc(F)c3)n2c1", "inhibition": "4.72%"},
      {"smiles": "CCOc1ccc(N(CC(=O)NCCOc2ccccc2OC)S(=O)(=O)c2ccccc2)cc1", "inhibition": "2.61%"},
      {"smiles": "C=C1c2c(Cl)ccc(O)c2C(O)=C2C(=O)[C@]3(O)C(O)=C(C(N)=O)C(=O)[C@@H](N(C)C)[C@@H]3[C@@H](O)C12", "note": "(stereo not given in full)", "inhibition": "7.25%"},
      {"smiles": "CCOc1cc(N2CCOCC2)c(OCC)cc1NC(=O)c1cc(C)nc2ccccc12", "inhibition": "2.46%"},
      {"smiles": "CCOc1ccc(-n2c(SCC(=O)Nc3ccc(OC)cc3)nc3sc4c(c3c2=O)CCN(C)C4)cc1", "inhibition": "4.44%"},
      {"smiles": "O=c1ccc2c(-c3ccccc3S(=O)(=O)O)c3ccc(O)c(O)c3oc-2c1O", "inhibition": "94.4% (active)"},
      {"smiles": "Cc1ccc(C(=O)Nc2ccc3c(c2)OCO3)cc1S(=O)(=O)N1CCCCC1", "inhibition": "5.06%"},
      {"smiles": "C=CC1=C(C(=O)O)N2C(=O)[C@@H](NC(=O)/C(=N\\OCC(=O)O)c3csc(N)n3)[C@H]2SC1", "inhibition": "104% (active)"},
      {"smiles": "CN(C(=O)COC(=O)c1cc(-c2ccco2)nc2ccccc12)C1CCS(=O)(=O)C1", "note": "(stereo not given)", "inhibition": "32.3% (active)"},
      {"smiles": "C=CCn1c(=S)[nH]c2scc(-c3ccco3)c2c1=O", "inhibition": "27.2% (active)"},
      {"smiles": "Cc1c(C=O)n(C)n(-c2ccccc2)c1=O", "inhibition": "6.3%"},
      {"smiles": "Cc1ccc(C)c(NC(=O)c2ccc(OC(=O)c3ccco3)cc2)c1", "inhibition": "4.94%"},
      {"smiles": "COC(=O)c1ccc(CSc2nncn2N)cc1", "inhibition": "1.91%"},
      {"smiles": "CNC(=O)C[C@H]1C(=O)N(c2ccc(OC)cc2)C[C@@H]1Cc1ccccc1", "inhibition": "2.83%"},
      {"smiles": "CC(=O)c1ccccc1NC(=O)COC(=O)C1COc2ccccc2O1", "note": "(stereo not given)", "inhibition": "-0.13%"},
      {"smiles": "COc1ccc(-n2cc(-c3ccccc3)c3c(=S)nc[nH]c32)cc1", "inhibition": "3.57%"},
      {"smiles": "COc1ccc(OCc2cc(C(=O)NCC3(C)COC3)no2)c(Cl)c1", "inhibition": "-0.36%"},
      {"smiles": "COc1ccc2[nH]c3c(C)c4cc[n+](C)cc4c(C)c3c2c1", "inhibition": "109% (active)"},
      {"smiles": "C=CCN(C(=O)[C@@H](CCCC)[C@@H](O)c1ccc(Cl)cc1)c1ccccc1", "inhibition": "3.23%"},
      {"smiles": "Cc1ccc(Cc2cnc(N)s2)o1", "inhibition": "2.75%"},
      {"smiles": "c1ccc2cc3c(NCCN4CCOCC4)ccnc3cc2c1", "inhibition": "25% (active)"},
      {"smiles": "Cc1cccc(NC(=O)C[C@H]2CC[C@H]3[C@@H](COc4ccc(NC(=O)Nc5ccccc5)cc4C(=O)N3C)O2)c1", "inhibition": "8.99%"},
      {"smiles": "Cc1cc(C)c2nc3nc(C)cc(C)c3c(N)c2c1", "inhibition": "45.1% (active)"},
      {"smiles": "COc1nc(N(C)C)nc(N2CC(=O)N(CCNS(=O)(=O)c3ccc(C)cc3)C2=N)n1", "inhibition": "3.06%"},
      {"smiles": "CCOC(=O)c1ccc(-n2c(CCC(=O)O)ccc2-c2ccccc2)cc1", "inhibition": "-0.54%"},
      {"smiles": "Cc1cccc(CN2CCN(C3CN(Cc4cn(Cc5cc(C)cc(C)c5)nn4)S(=O)(=O)C3)CC2)c1", "note": "(stereo not given)", "inhibition": "1.92%"},
      {"smiles": "CCOc1cc(-c2noc(CCCC(=O)NC3CCCCC3)n2)ccc1OC", "inhibition": "7.12%"},
      {"smiles": "Cc1ccccc1NC(=O)CN1C(=O)N/C(=C\\c2cccn2-c2cccc(C(=O)O)c2)C1=O", "inhibition": "21.2% (active)"},
      {"smiles": "Cc1c(NS(=O)(=O)c2cc(C(=O)NCCc3ccc(F)cc3)cc(Cl)c2Cl)c(=O)n(-c2ccccc2)n1C", "inhibition": "3.66%"},
      {"smiles": "COc1ccc2c(c1)c(=Cc1ccc(N(C)C)cc1)c1cc(-c3ccccc3)[n+](C)n12", "inhibition": "73% (active)"},
      {"smiles": "O=C(CC1CCCCC1)Nc1c2c(nn1-c1ccc(F)cc1)CS(=O)(=O)C2", "inhibition": "1.28%"},
      {"smiles": "Brc1ccc(-c2n(-c3ccccn3)c3ccccc3[n+]2-c2ccccn2)cc1", "inhibition": "76.4% (active)"},
      {"smiles": "CCOc1ccc(S(=O)(=O)N2CCC(c3ccccc3)CC2)cc1C(=O)O", "inhibition": "0.33%"},
      {"smiles": "Nc1ccccc1C(=O)NC1CCCCNC1=O", "note": "(stereo not given)", "inhibition": "0.65%"},
      {"smiles": "COC(=O)c1cccc(NC(=O)c2cccc(N3C(=O)CCC3=O)c2)c1", "inhibition": "1.64%"},
      {"smiles": "CCOc1ccc(NC(=O)c2cc(C)nc3ccccc23)cc1", "inhibition": "1.13%"},
      {"smiles": "COC(=O)[C@]12C[C@H](CC(=O)NCCC(C)C)C(=O)N(CCc3ccc(OC)c(OC)c3)C1=C[C@H](C(C)(C)C)O[C@@H]2C", "inhibition": "2.11%"},
      {"smiles": "CC(C)c1nc(CNC(=O)CC2C(=O)NCCN2Cc2cccc(F)c2F)cs1", "note": "(stereo not given)", "inhibition": "1.21%"},
      {"smiles": "COc1ccccc1C(=O)NNC(=O)CCN1C(=O)/C(=C\\c2ccccc2)SC1=S", "inhibition": "1.72%"},
      {"smiles": "CCOC(=O)C1C(=O)OC2(CCCC2)C1C(=O)OCC", "note": "(stereo not given)", "inhibition": "1.9%"},
      {"smiles": "O=C(c1n[nH]c2c1CCC2)N1CCCC(Nc2cccc(F)c2)C1", "note": "(stereo not given)", "inhibition": "3.32%"},
      {"smiles": "CCOC(=O)CCP(=O)(O)C(O)(c1ccccc1)c1ccccc1", "inhibition": "5.44%"},
      {"smiles": "C=CCN1C(=O)c2ccc(C(=O)N3CCC(C(=O)OCC)CC3)cc2C1=O", "inhibition": "4.08%"},
      {"smiles": "COC(=O)c1ccc2nc(-c3cccc(Br)c3)c(Cc3ccc(OC)cc3C)n2c1", "inhibition": "8.39%"},
      {"smiles": "Cc1ccc(-c2ccnc3nc(Sc4ncc(C(F)(F)F)cc4Cl)nn23)cc1", "inhibition": "3.6%"},
      {"smiles": "COC(=O)c1cn(C)c2ccc(S(=O)(=O)N3CC(C)CC(C)C3)cc2c1=O", "note": "(stereo not given)", "inhibition": "6.67%"},
      {"smiles": "CN(C)CCNC(=O)c1ccc(Cl)c2cc3ccccc3nc12", "inhibition": "68.7% (active)"},
      {"smiles": "COC(=O)c1c(NC(=O)c2ccc(S(=O)(=O)N3CCOCC3)cc2)sc2c1CCN(C(C)C)C2", "inhibition": "23.6% (active)"},
      {"smiles": "COc1ccc(CNC(=O)c2c[nH]c3c(OC)cc(OC)cc3c2=O)cc1", "inhibition": "3.79%"},
      {"smiles": "COc1ccc(COC[C@H](CC(C)C)N2CCN(C(=O)c3cccc(C(F)(F)F)c3)CCC2=O)cc1", "inhibition": "5.45%"},
      {"smiles": "CC(C)Oc1ccc(C2NC(=O)NC2=O)cc1", "note": "(stereo not given)", "inhibition": "6.62%"},
      {"smiles": "CN(C)[C@@H]1C(=O)C(C(N)=O)=C(O)[C@@]2(O)C(=O)C3=C(O)c4c(O)ccc(Cl)c4[C@@H](O)[C@H]3C[C@@H]12", "inhibition": "0.76%"},
      {"smiles": "CO/N=C(/CS(=O)(=O)c1ccc(Br)cc1)c1ccc(OC)cc1", "inhibition": "3.47%"}
    ]}
  ]
}
